High-throughput results deposited in PubChem BioAssay by National Center for Advancing Translational Sciences (NCATS).
In the library only some 3% were active in any assay of this set; here they are far more common.
Tau fibril FP – qHTS for Inhibitors of Tau Fibril Formation, Fluorescence Polarization. Potency, µM (doses to about 57.7 µM), for inactives: at the top dose activity, negative = inhibition, most hits filed as inhibitors. AID 1468, 2008. K18 P301L tau heparin fibrillization, Alexa594 FP, 6 h. 280,000 tested, 0.39% active. Microtubule-associated protein tau (Homo sapiens), P10636; note: potency is the fitted concentration of half-maximal effect; nearly all actives have a fitted effect of over 55% in size
Target sequence (P10636 561-689 P618L limits assumed): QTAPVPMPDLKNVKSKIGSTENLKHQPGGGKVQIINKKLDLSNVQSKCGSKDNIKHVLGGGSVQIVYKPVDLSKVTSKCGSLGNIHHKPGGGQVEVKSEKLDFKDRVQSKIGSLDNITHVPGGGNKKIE
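Read-out: fluorescence polarization of Alexa 594-labeled tau (0.24 uM), 555 nm excitation, 632 nm emission. Mixtures held 15 uM unlabeled K18 P301L, compound and 20 uM heparin, pH 7 acetate buffer, incubated 6 hr at 37 C.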
Coupling enz – qHTS Assay for Inhibitors of Fructose-1,6-bisphosphate Aldolase from Giardia Lamblia: Coupling assay counterscreen. coupling enzyme system counterscreen, AmpLite Red fluorescence. activity change, negative = inhibition, % at 58.2 µM, hits read low. 290,000 tested, 0.67% active; in the data active = activity change below about -30%
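Coupling enzymes only (glyceraldehyde-3-phosphate) + compound, at 57.5 uM final, 10 min RT; add substrate/coupling/AmpLite Red mix, 20 min RT; fluorescence ex 525/em 598 nm. Actives flag coupling-system interference.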
KDM4E inh – qHTS Assay for Inhibitors of Human Jumonji Domain Containing 2E (JMJD2E) | Lysine-specific demethylase 4E (Homo sapiens), B2RXH2 | JMJD2E catalytic domain, FDH-coupled NADH fluorescence (FDH is formaldehyde dehydrogenase) | Potency, µM (titrated, usually from 57.1 µM), for the others: top-dose activity change, negative = inhibition, usual class: inhibitors | 230,000 tested, 1.6% active; active = well fitted inhibition curve with a large enough effect, not every such curve was filed as active; inconclusive = small, poorly fitted or top-dose-only effect, or another doubt; inactive = no such curve, though single readings can be large or run the other way;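 note: potency is the fitted concentration of half-maximal effect; 0% = wells with enzyme and -100% = buffer wells without enzyme; nearly all actives have a fitted effect of over 50% in size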
Target sequence (B2RXH2 1-337 limits assumed): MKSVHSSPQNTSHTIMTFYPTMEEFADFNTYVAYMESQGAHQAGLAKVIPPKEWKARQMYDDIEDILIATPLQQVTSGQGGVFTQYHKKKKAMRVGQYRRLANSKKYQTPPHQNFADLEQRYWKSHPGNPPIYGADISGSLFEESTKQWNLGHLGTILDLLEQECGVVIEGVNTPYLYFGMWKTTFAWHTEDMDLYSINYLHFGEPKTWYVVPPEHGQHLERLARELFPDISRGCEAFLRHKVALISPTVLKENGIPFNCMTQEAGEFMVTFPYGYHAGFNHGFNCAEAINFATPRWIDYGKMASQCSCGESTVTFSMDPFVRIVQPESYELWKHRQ
Tau ThT inhib – qHTS for Inhibitors of Tau Fibril Formation, Thioflavin T Binding; Microtubule-associated protein tau (Homo sapiens), P10636; recombinant tau K18 P301L, heparin-induced fibrillization, ThT fluorescence; Potency, µM (series often up to 57.4 µM), for the others: at the highest dose activity, negative = inhibition, actives largely listed as inhibitors; 270,000 tested, 2.1% active; note: potency is the fitted concentration of half-maximal effect; nearly all actives have a fitted effect of over 55% in size
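Using a mix of unlabeled (15 uM) and Alexa 594-labeled (0.24 uM) tau K18 P301L, heparin-triggered fibrillization over 6 hr at 37 C was scored by ThT fluorescence.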
Tau fluor cs – Counterscreen qHTS for Inhibitors of Tau Fibril Formation, Fluorescence Polarization; tau K18 P301L (four-repeat tau fragment) Alexa594 fluorescence, heparin fibrillization; Potency, µM (highest dose often 57.7 µM), inactives show at the top dose activity change, negative = decrease; 280,000 tested, 0.93% active; AID 1463, 2008; note: potency is the fitted concentration of half-maximal effect; nearly all actives have a fitted effect of over 55% in size
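Human K18 P301L tau (15 uM unlabeled plus 0.24 uM Alexa 594-labeled, final) in 100 mM sodium acetate pH 7 was mixed with compound and 20 uM heparin and incubated 6 hr at 37 C.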
* marks the source's active call; other numbers are inactive results; [ ] = another dose, or the depositor's remark. Unless noted, calls come from the whole dose curve; as a rule, active = well fitted curve in the direction sought with a large enough effect; inconclusive = small, poorly fitted or top-dose-only effect, or another doubt; inactive = no such curve, though single readings can be large; an effect the other way counts as inactive or inconclusive. Unless noted, % is set by controls: 0 for no effect and ±100 for the full control effect.

Results for O=C(NC1(C(F)(F)F)N=C(c2ccccc2)N(Cc2ccccc2)C1=O)c1ccc(F)cc1 (configuration not stated) ?
Tau fibril FP: -10.5%; Tau ThT inhib: -5.1%; Tau fluor cs: -24.5%

Results for O=C(NC1CC(=O)N(c2ccc(Cl)cc2)C1)c1ccc(S(=O)(=O)N2CCCC2)cc1 (configuration not stated) ?
Tau fibril FP: -5.0%; Tau ThT inhib: 3.5%; Tau fluor cs: -7.3%

What do the screens show for `COc1ccccc1Nc1cc(C(=O)NCCCN2CCOCC2)c2ccccc2n1`?
Tau fibril FP: 6.5%; Coupling enz: 1.9; KDM4E inh: -5.0%; Tau ThT inhib: -4.7%; Tau fluor cs: -23.8%

How did Cc1ccc(S(=O)(=O)NCCc2nnc3ccc(SCc4ccccc4F)nn23)cc1 do in these assays?
Tau fibril FP: -0.9%; Tau ThT inhib: -8.3%; Tau fluor cs: -10.4%

Results for CC(=O)N(/N=C1\Sc2ccccc2C1=O)c1ccc(C)cc1C ?
Tau fibril FP: 4.6%; Coupling enz: 1.2; KDM4E inh: 5.1%; Tau ThT inhib: inconclusive; Tau fluor cs: -20.6%

Results for COc1cc(/C=C(/C(=O)c2cccs2)c2nc3ccccc3[nH]2)ccc1O ?
Tau fibril FP: 1.6%; Coupling enz: 3.4; KDM4E inh: inconclusive; Tau ThT inhib: inconclusive; Tau fluor cs: inconclusive

What do the screens show for `CCN(CC)c1ccc(NC(=O)C(C)C)cc1`?
Tau fibril FP: 5.7%; Coupling enz: -2.5; KDM4E inh: -1.1%; Tau ThT inhib: 5.4%; Tau fluor cs: 5.4%

What do the screens show for `CCn1c2ccccc2c2cc(NC(=O)c3cccc(OC)c3)ccc21`?
Tau fibril FP: 10.2%; Coupling enz: -0.4; KDM4E inh: inconclusive; Tau ThT inhib: inconclusive; Tau fluor cs: 12.6µM*[quencher]

Results for COc1ccc(-c2ccc3c(N)c(C(=O)NC(C)C)sc3n2)cc1OC ?
Tau fibril FP: inconclusive; Coupling enz: 0.8; KDM4E inh: inconclusive; Tau ThT inhib: 10µM*; Tau fluor cs: 17.8µM*[quencher]

Results for COc1ccc(OC)c(-c2oc3ccccc3c(=O)c2O)c1 ?
Tau fibril FP: 6.3%; Coupling enz: 0.8; KDM4E inh: inconclusive; Tau ThT inhib: -7.5%; Tau fluor cs: -10.5%

How did O=C(N/N=C/c1cccc([N+](=O)[O-])c1)c1ccccc1-n1cccc1 do in these assays?
Tau fibril FP: 1.2%; Coupling enz: -38.2*; KDM4E inh: -11.6%; Tau ThT inhib: -4.3%; Tau fluor cs: -21.0%

What do the screens show for `Cc1ccc(Nc2nc(-c3sc(NC(=O)c4ccc([N+](=O)[O-])cc4)nc3C)cs2)cc1`?
Tau fibril FP: 3.7%; Coupling enz: 2.0; KDM4E inh: 6.5%; Tau ThT inhib: 3.16µM*; Tau fluor cs: inconclusive

Results for O=C(c1ccccc1Cl)N(C(=O)c1ccccc1Cl)c1nccc(-c2cccs2)n1 ?
Tau fibril FP: -13.0%; Coupling enz: -42.0*; KDM4E inh: inconclusive; Tau ThT inhib: -2.0%; Tau fluor cs: -15.5%

How did CC(=O)c1cc(NC(=O)c2ccc(C)cc2)c(=O)oc1C do in these assays?
Tau fibril FP: inconclusive; Coupling enz: 1.1; KDM4E inh: inconclusive; Tau ThT inhib: 31.6µM*; Tau fluor cs: -11.5%

How did CC(C)(C)C(=O)NC(Nc1cccc2cccnc12)C(Cl)(Cl)Cl (configuration not stated) do in these assays?
Tau fibril FP: inconclusive; Coupling enz: -66.3*; KDM4E inh: -7.0%; Tau ThT inhib: inconclusive; Tau fluor cs: inconclusive

What do the screens show for `O=c1oc2ccccc2c(Nc2ccccc2O)c1[N+](=O)[O-]`?
Tau fibril FP: 3.7%; Coupling enz: 0.3; KDM4E inh: -17.2%; Tau ThT inhib: inconclusive; Tau fluor cs: -10.9%

Results for Cc1ccc(NC(=O)N/C=C/c2ccc(Cl)cc2)cc1 ?
Tau fibril FP: 4.6%; KDM4E inh: 1.3%; Tau ThT inhib: -0.6%; Tau fluor cs: 3.8%

What do the screens show for `CCCC(=O)NC(c1ccc(OC)c(OC)c1)c1cc(Cl)c2cccnc2c1O` (configuration not stated)?
Tau fibril FP: 5.1%; Coupling enz: -5.2; KDM4E inh: 17.8µM*; Tau ThT inhib: -0.4%; Tau fluor cs: -2.4%

Results for Cc1ccc(NC(=S)NCc2ccccc2)cc1S(=O)(=O)N1CCCCC1 ?
Tau fibril FP: 20µM*; Coupling enz: 6.3; KDM4E inh: -2.3%; Tau ThT inhib: 5.2%; Tau fluor cs: 12.6µM*[quencher]

How did O=S(=O)(c1cccc(-c2csc(N/N=C/c3ccco3)n2)c1)N1CCOCC1 do in these assays?
Tau fibril FP: 9.7%; Coupling enz: -0.8; KDM4E inh: -18.3%; Tau ThT inhib: 14.1µM*; Tau fluor cs: 12.6µM*[quencher]

Results for C=CCn1c(N)c(C(=O)OCCC)c2nc3ccccc3nc21 ?
Tau fibril FP: -5.0%; Coupling enz: -3.2; KDM4E inh: inconclusive; Tau ThT inhib: -3.5%; Tau fluor cs: -2.3%

What do the screens show for `CCOC(=O)c1[nH]c(C)c(C(=O)c2ccc(C)cc2)c1C`?
Tau fibril FP: 2.2%; Coupling enz: 1.4; KDM4E inh: -28.9%; Tau ThT inhib: -4.9%; Tau fluor cs: -9.1%

How did CCOc1cc(C2NC(=O)c3c(sc4c3CCN(C)C4)N2)ccc1OC(=O)c1ccccc1Cl (configuration not stated) do in these assays?
Tau fibril FP: 0.4%; Tau ThT inhib: inconclusive; Tau fluor cs: -4.7%

What do the screens show for `Nc1ccc(N2CCN(c3ccc(Cl)c(Cl)c3)CC2)cc1`?
Tau fibril FP: -4.9%; Coupling enz: 0.4; KDM4E inh: -8.1%; Tau ThT inhib: 15.8µM*; Tau fluor cs: inconclusive

How did CCOc1ccc(N(C)S(=O)(=O)c2c(C(=O)N3CCC(C)CC3)c(C)n(C)c2C)cc1 do in these assays?
Tau fibril FP: 7.3%; Tau ThT inhib: -0.4%; Tau fluor cs: 2.6%

What do the screens show for `Clc1ccc(CSc2ncccn2)cc1`?
Tau fibril FP: 1.6%; Coupling enz: 0.4; KDM4E inh: -1.6%; Tau ThT inhib: 0.6%; Tau fluor cs: -3.3%

How did CN(C)c1ccc(NC(=O)N2CCOCC2)cc1 do in these assays?
Tau fibril FP: 0.6%; Coupling enz: -31.5*; KDM4E inh: -2.4%; Tau ThT inhib: 6.4%; Tau fluor cs: 0.3%

What do the screens show for `C=CCn1c(COc2ccccc2)nnc1SCC(=O)N/N=C/c1cc(Cl)ccc1O`?
Tau fibril FP: 7.6%; Coupling enz: -2.7; KDM4E inh: 28.2µM*; Tau ThT inhib: -6.1%; Tau fluor cs: -29.5%
